This note sets out measurements from PubChem BioAssay.

Each structure is given as a SMILES string. Active and inactive are the calls of the source.

For assay [1], the system named is Human papillomavirus type 1a protein E7 (residues 44-93). In words: small molecules binding HPV E7 44-93 – biochemical, small-molecule microarray, residues 44-93, 635 nm fluorescence, primary screen (AID 1108).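 Further: E7 fragment applied at 1 µg/mL in TBST for 1 h at 4 C; score combines spot fluorescence with its signal to noise ratio.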 To be noted: fluorescence 635 nm, higher = more signal.
Assay [2] in a line: hepatitis C replication reporter changes, two-sided – Huh7 cells, luciferase reporter, HCV replication inhibitor project, primary screen (AID 1109).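 Further: huh7 hepatoma cells harbouring a luciferase neomycin HCV replicon reporter; luciferase luminescence as measure of HCV replicon replication; test concentration not given here.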 To be noted: Huh7 HCV replicon luciferase reporter, 48 h; higher = more signal.
Assay [3] has as its target Left-right determination factor 2 (Homo sapiens) (UniProt O00292). Nature of the assay: small molecules binding LEFTY2 protein – biochemical, small-molecule microarray, 635 nm fluorescence scan, primary screen (AID 1110). The note with it: higher = more signal.
Assay [4] deals with Calmodulin-1 (Homo sapiens) (UniProt P0DP23). In words: small molecules binding calmodulin-1 with EGTA – biochemical, small-molecule microarray, Cy5-labelled CALM1, profiling panel (AID 1111).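 Further: labelled calmodulin applied in Tris saline Tween buffer holding calcium plus EGTA and DTT.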 To be noted: Cy5-CALM1 binding fluorescence, higher = more signal.
Assay [5] has the same target. In words: small molecules binding Ca-loaded calmodulin-1 – biochemical, small-molecule microarray, Cy5-labelled CALM1, plus calcium, artefact control for SMM control-protein annotation, profiling panel (AID 1112).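 Further: score merges spot fluorescence with signal to noise from triplicate slides.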 To be noted: Cy5-CALM1 binding fluorescence, higher = more signal.
Assay [6] in a line: probe aWnt5a binding to arrayed compounds – biochemical, biotinylated probe, 635/667 nm fluorescence, primary screen (AID 1113).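 Further: score merges 667 nm fluorescence intensity with signal-to-noise per printed feature.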 To be noted: small-molecule microarray, higher = more signal.
Assay [7] can be described thus: probe aShh binding to arrayed compounds – biochemical, biotinylated probe, 635/667 nm fluorescence, primary screen (AID 1114).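 Further: probe is biotin-labelled aShh protein from a stem cell growth factor screen; measures binding of labelled protein to compounds printed on the slide; score merges feature fluorescence at 667 nm with signal-to-noise.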 To be noted: small-molecule microarray, higher = more signal.
The nature of assay [8]: probe aNog binding to arrayed compounds – biochemical, biotinylated probe, 635/667 nm fluorescence, primary screen (AID 1115).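 Further: probe is biotinylated aNog protein used at 0.15 µg/mL for 1 h at 4 C; z-score combines 667 nm fluorescence of each spot with its signal to noise.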 To be noted: small-molecule microarray, higher = more signal.
Assay [9] has as its target Torsin-1A-interacting protein 1 (Homo sapiens) (UniProt Q5JTV8). In words: compound microarray binding of lysate hLAP1 – cell lysate, small-molecule microarray, COS7 lysate, 635/667 nm fluorescence, primary screen (AID 1116). The note with it: 635 nm fluorescence, higher = more signal.
Assay [10] has as its target Alpha-bungarotoxin (Bungarus multicinctus) (UniProt P60615). Nature of the assay: compounds binding labelled alpha-BTX control protein – biochemical, small-molecule microarray, Alexa647 label, 635/667 nm fluorescence, artefact control for SMM control protein annotation, profiling panel (AID 1117). The note with it: alpha-BTX-A647 binding fluorescence, higher = more signal.

The next assay deals with Albumin (Bos taurus) (UniProt P02769). In words: compounds binding labelled BSA control protein – biochemical, small-molecule microarray, Alexa647 label, 635/667 nm fluorescence, artefact control for SMM control protein annotation, profiling panel (AID 1118).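 Further: score merges 667 nm emission intensity and signal-to-noise per printed compound spot.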 The note with it: BSA-A647 binding, fluorescence 635 nm, higher = more signal.
A short description of assay [11]: probe aXIP binding to arrayed compounds – biochemical, NeuroSMM set, 635/667 nm fluorescence, primary screen (AID 1119).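 Further: probe is the protein aXip251-270 applied at 1 µg/mL to compound-printed slides; binding of probe to printed compounds measured as 667 nm fluorescence plus signal to noise.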 To be noted: small-molecule microarray, higher = more signal, called active from +8 up or from −8 down.
A short description of assay [12]: probe aNOTCH3 binding on compound microarray – biochemical, small-molecule microarray, 635/667 nm fluorescence, primary screen (AID 1120).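 Further: probe is a biotin-tagged antibody raised against NOTCH3 rather than NOTCH3 protein; score merges spot fluorescence near 667 nm with spot signal to noise.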 To be noted: higher = more signal.
Assay [13] in a line: probe aNOTCH2 binding on compound microarray – biochemical, small-molecule microarray, 635/667 nm fluorescence, primary screen (AID 1121).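 Further: score merges feature fluorescence read at 667 nm with its signal to noise.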 To be noted: higher = more signal.
Assay [14] concerns the target Carbonic anhydrase 2 (Homo sapiens) (UniProt P00918). Nature of the assay: compounds binding carbonic anhydrase 2 – biochemical, small-molecule microarray, Alexa647-labelled CAII, profiling panel (AID 1122). To be noted: CAII-A647 binding fluorescence, higher = more signal.
Assay [15] can be described thus: COS7 lysate on small-molecule microarray, probe aHis, 635 nm (AID 1123).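 Further: z-score combines 667nm fluorescence intensity with signal-to-noise per printed compound spot.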 The note with it: COS7 cell lysate, fluorescence, higher = more signal.
Assay [16] is described as follows: probe aLAP1 signal on lysate-treated microarray – cell lysate, small-molecule microarray, COS7 lysate, primary screen (AID 1124).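 Further: lysate comes from COS7 cells expressing LAP1 and is applied at 0.3 µg/mL; score merges spot fluorescence near 667 nm with signal-to-noise over triplicate slides.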 To be noted: probe aLAP1, fluorescence, higher = more signal.
Another assay deals with Sam68 (KHDRBS1). In words: compounds binding KHDRBS1 protein – biochemical, small-molecule microarray, 635 nm fluorescence, primary screen (AID 1125).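 Further: score merges 667 nm channel intensity with signal to noise over triplicate slides.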 The note with it: higher = more signal.
For assay [17], the system named is Chordin-like protein 2 (CHRDL2). In words: compounds binding chordin-like 2 – biochemical, small-molecule microarray, 635 nm fluorescence, primary screen (AID 1126).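 Further: printed compound slides probed with Chrdl2 protein at 4 µg/mL for 1 h at 4 C; score merges 667 nm emission intensity with signal to noise over three replicate slides.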 To be noted: fluorescence 635 nm, higher = more signal.
Assay [18] addresses Concanavalin-A (Canavalia ensiformis) (UniProt P02866). In words: compounds binding concanavalin A lectin – biochemical, small-molecule microarray, Alexa647 label, 635 nm, artefact control for SMM control protein annotation, primary screen (AID 1127).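 Further: z combines 667 nm emission intensity with signal-to-noise across three replicate slides.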 To be noted: ConA-A647 binding fluorescence, higher = more signal.

Alpha-bungarotoxin (Bungarus multicinctus), sequence (P60615 whole entry, looked up): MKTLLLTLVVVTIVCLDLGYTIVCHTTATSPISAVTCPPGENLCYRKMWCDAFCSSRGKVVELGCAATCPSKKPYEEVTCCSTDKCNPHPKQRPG
Torsin-1A-interacting protein 1 (Homo sapiens), sequence (Q5JTV8 whole entry, looked up): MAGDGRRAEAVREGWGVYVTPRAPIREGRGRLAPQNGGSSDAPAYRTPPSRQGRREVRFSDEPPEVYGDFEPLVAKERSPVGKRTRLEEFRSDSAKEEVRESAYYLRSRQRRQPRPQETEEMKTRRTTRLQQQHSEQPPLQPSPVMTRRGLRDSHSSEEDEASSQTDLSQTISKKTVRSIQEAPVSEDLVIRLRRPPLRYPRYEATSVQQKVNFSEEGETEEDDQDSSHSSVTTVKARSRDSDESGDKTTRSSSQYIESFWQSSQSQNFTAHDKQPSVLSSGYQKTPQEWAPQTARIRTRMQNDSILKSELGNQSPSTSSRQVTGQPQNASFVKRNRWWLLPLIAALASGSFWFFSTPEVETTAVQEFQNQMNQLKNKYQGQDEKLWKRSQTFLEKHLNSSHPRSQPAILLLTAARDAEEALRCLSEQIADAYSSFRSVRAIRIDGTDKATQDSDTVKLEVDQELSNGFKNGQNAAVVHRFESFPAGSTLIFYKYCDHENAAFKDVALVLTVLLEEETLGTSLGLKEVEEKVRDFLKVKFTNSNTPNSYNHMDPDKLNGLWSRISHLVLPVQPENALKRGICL
Concanavalin-A (Canavalia ensiformis), sequence (P02866 whole entry, looked up): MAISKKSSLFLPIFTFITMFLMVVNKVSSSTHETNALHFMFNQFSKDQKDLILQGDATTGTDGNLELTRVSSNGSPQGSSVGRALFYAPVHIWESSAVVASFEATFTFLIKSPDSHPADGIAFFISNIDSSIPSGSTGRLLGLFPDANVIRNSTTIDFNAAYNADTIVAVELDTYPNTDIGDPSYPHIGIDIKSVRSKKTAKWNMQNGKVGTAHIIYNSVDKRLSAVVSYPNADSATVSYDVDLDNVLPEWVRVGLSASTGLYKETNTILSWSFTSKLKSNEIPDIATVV
Left-right determination factor 2 (Homo sapiens), sequence (O00292 whole entry, looked up): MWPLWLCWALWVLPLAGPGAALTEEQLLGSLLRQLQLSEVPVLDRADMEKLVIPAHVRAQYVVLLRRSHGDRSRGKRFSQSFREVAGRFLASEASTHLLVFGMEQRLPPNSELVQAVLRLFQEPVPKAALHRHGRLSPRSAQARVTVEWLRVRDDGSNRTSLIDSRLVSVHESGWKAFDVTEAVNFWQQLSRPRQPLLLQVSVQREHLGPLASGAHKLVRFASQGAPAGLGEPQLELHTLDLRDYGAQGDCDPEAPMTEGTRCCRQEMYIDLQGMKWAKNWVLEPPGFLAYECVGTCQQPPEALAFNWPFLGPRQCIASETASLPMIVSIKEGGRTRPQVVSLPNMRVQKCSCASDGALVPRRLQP
Albumin (Bos taurus), sequence (P02769 whole entry, looked up): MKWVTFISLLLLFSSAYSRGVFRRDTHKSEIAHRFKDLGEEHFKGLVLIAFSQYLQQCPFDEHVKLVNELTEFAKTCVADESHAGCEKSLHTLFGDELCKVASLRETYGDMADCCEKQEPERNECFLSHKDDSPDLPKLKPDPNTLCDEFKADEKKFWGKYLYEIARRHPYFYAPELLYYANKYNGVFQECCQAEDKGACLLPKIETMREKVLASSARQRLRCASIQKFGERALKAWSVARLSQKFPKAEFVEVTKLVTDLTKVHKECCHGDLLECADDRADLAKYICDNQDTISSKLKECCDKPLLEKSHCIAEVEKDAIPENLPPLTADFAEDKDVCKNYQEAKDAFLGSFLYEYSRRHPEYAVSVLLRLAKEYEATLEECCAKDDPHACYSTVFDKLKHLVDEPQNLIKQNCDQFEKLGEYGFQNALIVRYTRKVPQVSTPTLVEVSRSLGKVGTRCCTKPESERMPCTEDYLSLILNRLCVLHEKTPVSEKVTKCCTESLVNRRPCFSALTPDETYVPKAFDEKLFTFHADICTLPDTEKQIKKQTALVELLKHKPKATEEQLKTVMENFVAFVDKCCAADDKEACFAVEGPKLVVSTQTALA

As to `C[C@@H]1CC[C@@H](C(=O)O)N[C@H]1c1cccc(N2CCOCC2)c1`, the composite z-score is 0.456 in [1]; 0.436 in assay [3]; -0.101 in assay [4]; -0.0411 in assay [5]; -0.0758 in assay [6]; -0.262 in assay [7]. The composite z-score is -0.324 in assay [8]; 0.513 in [9]; 0.851 in assay [10]; 0.262 in the assay with Albumin (Bos taurus); 0.0624 in assay [12]; -0.126 in assay [13]. For the same compound, the composite z-score in assay [14] was 0.295; in [15], 0.531; in assay [16] it was -0.581; in the assay with Sam68 (KHDRBS1), 0.225; in assay [17] it was 0.224; in assay [18] it was 0.305. The z-score in assay [2] was found to be 0.47. For the same compound, the composite Z-score in assay [11] was 0.227 (inactive).

For `CC(C)CON=C1C[C@@H](O)[C@@H](O)[C@@H]2[C@@H]3C(=O)N(Cc4ccc5c(c4)OCO5)C(=O)[C@@H]3CC[C@@H]12`, the composite z-score in assay [1] was 0.44; in assay [3], -0.119; in [4], 0.349; in assay [5], -0.311; in [6], -0.0279; in assay [7], -0.0769. The composite z-score is -0.103 in [8]; 0.086 in assay [9]; 0.748 in [10]; 0.713 with Albumin (Bos taurus); -0.179 in [12]; -0.0891 in assay [13]. Besides, the composite z-score in assay [14] was 0.614; in assay [15], 0.862; in assay [16] it was -0.0121; in the assay with Sam68 (KHDRBS1), 0.853; in assay [17] it was -0.0113; in assay [18] it was 0.922. This compound displayed a z-score in [2] of 0.081. Moreover, in assay [11], the composite Z-score is 0.311 (inactive).

For `CC(C)=CCCC(C)=CCON=C1C[C@@H](O)[C@@H](O)[C@@H]2[C@@H]3C(=O)N(Cc4ccc5c(c4)OCO5)C(=O)[C@@H]3CC[C@@H]12`, the composite z-score in assay [1] is 0.909; in assay [3] it was 0.368; in [4], 0.359; in assay [5], -0.0661; in assay [6] it was 0.0388; in assay [7], -0.0396. The composite z-score in assay [8] was 0.824; in assay [9] it was 0.999; in [10], 0.59; in the assay with Albumin (Bos taurus) it was 0.653; in [12] it was 0.0827; in [13], -0.0811. Moreover, the composite z-score in [14] was determined as 0.495; in [15], 1.29; in assay [16], 0.237; in the assay with Sam68 (KHDRBS1) it was 1.31; in assay [17], 1.19; in assay [18], 0.959. The compound also displayed a z-score in [2] of 0.298. Besides, the composite Z-score in assay [11] was 0.74 (inactive).

Take `CON=C[C@@H](OC)[C@H](C)C=CCC(=O)OC`: the composite z-score in [1] was -1.72; in assay [3] it was 0.262; in assay [4] it was -0.491; in [5], -0.476; in [6] it was -0.0573; in assay [7] it was 0.0952. Besides, the composite z-score is -0.296 in assay [8]; 0.447 in [9]; -0.023 in assay [10]; -0.518 in the assay with Albumin (Bos taurus); -0.0014 in assay [12]; -0.201 in assay [13]. Further, the composite z-score was -0.312 in assay [14]; 0.157 in [15]; -0.195 in assay [16]; -0.258 with Sam68 (KHDRBS1); 0.231 in assay [17]; -0.105 in [18]. In assay [2], the z-score was -0.337. Also, in assay [11], the composite Z-score was 0.0575 (inactive).

As to `COc1ccc2c(c1)O[C@@H](c1cccc(C(F)(F)F)c1)[C@H](O)C2=O`, the composite z-score in [1] is 0.368; in assay [3] it was 0.428; in assay [4] it was 0.172; in assay [5] it was -0.427; in assay [6], -0.172; in assay [7] it was -0.304. For the same compound, the composite z-score is -0.0496 in assay [8]; 0.342 in assay [9]; 0.375 in assay [10]; 0.442 in the assay with Albumin (Bos taurus); -0.152 in [12]; -0.0761 in assay [13]. Further, the composite z-score in assay [14] was 0.0122; in assay [15], -0.0749; in assay [16], 0.0318; in the assay on Sam68 (KHDRBS1) it was 0.642; in assay [17], 0.647; in [18], 0.494. The compound further gave a z-score in [2] of 1.18. The composite Z-score in assay [11] is 0.115 (inactive).

With `CO[C@@H]1COC(=O)[C@H](COCc2ccccc2)NC(=O)CC=C[C@@H](C)[C@H](OC)COC(=O)[C@@H](C)NC(=O)CC=C[C@H]1C`, the composite z-score in assay [1] is -0.747; in [3] it was 0.583; in [4], -1.78; in [5] it was -2.61; in [6], -0.18; in assay [7], 0.0062. Also, the composite z-score in assay [8] is -0.643; in [9], 0.343; in [10] it was -1.31; with Albumin (Bos taurus), -0.764; in assay [12] it was 0.127; in assay [13] it was -0.126. The composite z-score is -0.557 in assay [14]; -0.887 in assay [15]; -0.184 in assay [16]; 0.0125 with Sam68 (KHDRBS1); 1.02 in assay [17]; -3.28 in [18]. The z-score in [2] was -0.536. Moreover, the composite Z-score in assay [11] was -0.0478 (inactive).
